Experimental data reported in PubChem BioAssay (NCATS).
Where “and” joins values, the source holds several entries; their conditions need not be identical. Identical values can stand only once. Inconclusive results are not listed. A structure can be active in one record and inactive in another. Calls of active or inactive are those of the source. Unless noted, calls come from the whole dose curve; as a rule, active = well fitted curve in the direction sought with a large enough effect; inconclusive = small, poorly fitted or top-dose-only effect, or another doubt; inactive = no such curve, though single readings can be large; an effect the other way counts as inactive or inconclusive.

Columns and labels:
[1] = qHTS Assay for Identification of Small Molecule Antagonists for NFkB Signaling Pathway (AID 895; active = well fitted inhibition curve with a large enough effect in the signal ratio, with a control signal flat, not every such curve was filed as active; the % refers to the signal ratio; note: % is set by controls: 0 for no effect and ±100 for the full control effect)
Procedure, shortened: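 NFkB-bla ME-180 cervical carcinoma cells with beta-lactamase reporter under NFkB response element; compounds added, then TNF alpha at 10 pM final (EC50), 5 h at 37 C. LiveBLAzer substrate 2 h, room temperature; emission 460/530 nm at 405 nm excitation.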

[2] = qHTS Assay for Identification of Small Molecule Agonists for Hypoxia Response Element Signaling Pathway (AID 914; active = well fitted activation curve with a large enough effect in the signal ratio, with a control signal flat, not every such curve was filed as active; the % refers to the signal ratio; note: % of control where 0% means no effect); conditions: ME-180 (cervical carcinoma) HRE-bla reporter, beta-lactamase ratio, CoCl2, 17 h; activation: stronger effect = higher value
Procedure, shortened: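 qHTS titration; ME-180 HRE-bla cells; EC50 CoCl2 co-treatment, 17 h at 37 degrees Celsius; CCF4 dye, ex 405nm, em 460nm and 530nm; %Activity from ratio; AC50.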

[3] = target: Muscarinic acetylcholine receptor M1 (Rattus norvegicus) (UniProt P08482); assay: qHTS Assay for Antagonists of Acetylcholine Muscarinic M1 Receptor: Measurement of IP-One Response (AID 944); note: nearly all actives have a fitted effect of over 75% in size
Muscarinic acetylcholine receptor M1 (Rattus norvegicus), sequence (P08482 whole entry, looked up): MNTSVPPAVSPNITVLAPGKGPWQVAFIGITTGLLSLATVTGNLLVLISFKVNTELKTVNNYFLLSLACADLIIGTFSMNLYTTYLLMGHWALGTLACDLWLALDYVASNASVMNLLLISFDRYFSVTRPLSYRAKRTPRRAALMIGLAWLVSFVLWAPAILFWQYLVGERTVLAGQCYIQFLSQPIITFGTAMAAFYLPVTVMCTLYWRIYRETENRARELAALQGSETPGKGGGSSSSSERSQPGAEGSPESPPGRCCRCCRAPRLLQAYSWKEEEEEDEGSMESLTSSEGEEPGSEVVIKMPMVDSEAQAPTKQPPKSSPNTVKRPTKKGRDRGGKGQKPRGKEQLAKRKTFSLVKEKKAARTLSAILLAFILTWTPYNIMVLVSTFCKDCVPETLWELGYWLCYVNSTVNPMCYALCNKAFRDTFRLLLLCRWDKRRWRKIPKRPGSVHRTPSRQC
Procedure, shortened: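 CHO cells stably expressing rat M1, pretreated 10 min with compound, then stimulated 30 min with carbachol at EC80 (200 nM) in LiCl-containing buffer pH 7.4; IP1 accumulation read by HTRF competition (665/620 nm).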

[4] = target: Pyruvate kinase (Leishmania mexicana) (UniProt Q27686); assay: qHTS Validation Assay for Inhibitors of Leishmania Mexicana Pyruvate Kinase (AID 945);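 note: 0% = DMSO only neutral control wells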
Pyruvate kinase (Leishmania mexicana), sequence (Q27686 2-499 E452W): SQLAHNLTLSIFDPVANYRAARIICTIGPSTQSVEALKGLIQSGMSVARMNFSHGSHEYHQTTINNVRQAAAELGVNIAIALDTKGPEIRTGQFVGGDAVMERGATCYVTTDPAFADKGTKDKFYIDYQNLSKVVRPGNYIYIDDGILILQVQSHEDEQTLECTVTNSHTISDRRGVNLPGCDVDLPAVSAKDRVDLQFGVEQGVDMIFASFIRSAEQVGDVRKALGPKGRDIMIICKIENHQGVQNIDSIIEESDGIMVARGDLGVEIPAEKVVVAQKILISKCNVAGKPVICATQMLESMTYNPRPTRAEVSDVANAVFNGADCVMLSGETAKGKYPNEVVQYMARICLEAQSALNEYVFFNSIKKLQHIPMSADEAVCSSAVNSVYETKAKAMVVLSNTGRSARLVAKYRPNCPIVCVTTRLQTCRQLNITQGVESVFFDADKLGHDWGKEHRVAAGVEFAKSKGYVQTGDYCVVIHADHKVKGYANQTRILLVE
Procedure, shortened: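 Read-out: luminescence from PKLight stop/detection reagent, data normalized to DMSO. Reaction: 0.2 nM E451W LmPYK, 0.5 mM PEP, 0.1 mM ADP, pH 7.2, 1 h room temperature.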

[5] = target: Pyruvate kinase PKM (Homo sapiens) (UniProt P14618); assay: qHTS Assay for Activators of Human Muscle Pyruvate Kinase (AID 954; active = well fitted curve in the direction sought with a large enough effect, not every such curve was filed as active;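 note: 0% = uninhibited enzyme and -100% = no enzyme or full thiadiazolimine inhibition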)
Pyruvate kinase PKM (Homo sapiens), sequence (P14618 whole entry, looked up): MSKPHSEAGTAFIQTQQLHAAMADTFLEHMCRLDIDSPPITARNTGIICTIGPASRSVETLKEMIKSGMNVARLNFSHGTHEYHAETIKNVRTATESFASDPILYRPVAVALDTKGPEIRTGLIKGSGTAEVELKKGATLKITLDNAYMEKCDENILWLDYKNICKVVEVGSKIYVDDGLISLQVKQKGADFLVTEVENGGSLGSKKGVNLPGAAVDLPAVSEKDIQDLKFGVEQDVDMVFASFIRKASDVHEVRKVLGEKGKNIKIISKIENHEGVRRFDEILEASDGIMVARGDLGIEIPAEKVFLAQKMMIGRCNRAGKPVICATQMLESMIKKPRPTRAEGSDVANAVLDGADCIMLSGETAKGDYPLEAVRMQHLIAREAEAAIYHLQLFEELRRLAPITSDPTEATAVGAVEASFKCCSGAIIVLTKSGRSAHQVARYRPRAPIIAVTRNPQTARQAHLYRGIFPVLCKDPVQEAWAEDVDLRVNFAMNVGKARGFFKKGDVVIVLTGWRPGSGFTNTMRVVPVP
Procedure, shortened: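 Reaction: 0.1 nM purified PKM2 with 0.5 mM phosphoenolpyruvate and 0.1 mM ADP, room temperature, 1 h. Readout: luciferase-based ATP luminescence after stop reagent. Activators judged against a 0.3 nM enzyme column.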

[6] = target: Alpha-galactosidase (Coffea arabica) (UniProt Q42656); assay: Counterscreen for Glucocerebrosidase Inhibitors: qHTS Assay for Coffee Bean alpha-Galactosidase at pH 4.5 (AID 957);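 note: plate controls were enzyme alone for no effect and no enzyme for full effect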
Alpha-galactosidase (Coffea arabica), sequence (Q42656 whole entry, looked up): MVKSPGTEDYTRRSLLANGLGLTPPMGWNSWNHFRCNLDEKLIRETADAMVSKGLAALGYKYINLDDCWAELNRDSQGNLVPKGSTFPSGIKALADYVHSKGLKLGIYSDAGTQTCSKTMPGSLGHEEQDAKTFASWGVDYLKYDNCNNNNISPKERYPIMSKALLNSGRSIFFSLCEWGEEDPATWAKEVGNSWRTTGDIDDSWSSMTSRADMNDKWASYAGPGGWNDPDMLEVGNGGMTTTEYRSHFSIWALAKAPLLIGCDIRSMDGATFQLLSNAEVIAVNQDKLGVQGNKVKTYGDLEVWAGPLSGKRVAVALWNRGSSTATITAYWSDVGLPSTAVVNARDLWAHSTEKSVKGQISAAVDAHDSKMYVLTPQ
Procedure, shortened: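 Coffee bean enzyme (2 nM) with 80 uM 4-methylumbelliferyl alpha-D-galactopyranoside in 50 mM citric acid, 0.005% Tween-20, pH 4.5, 20 min at room temperature; compounds 0.7 nM–77 uM. Stopped at pH 10, fluorescence 365/440 nm; AC50 from Hill fits.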

[7] = target: Alpha-galactosidase A (Homo sapiens) (UniProt P06280); assay: Counterscreen for Glucocerebrosidase Inhibitors: qHTS Assay for Human alpha-Galactosidase at pH 4.5 (AID 992); note: 0% is about no effect
Alpha-galactosidase A (Homo sapiens), sequence (P06280 whole entry, looked up): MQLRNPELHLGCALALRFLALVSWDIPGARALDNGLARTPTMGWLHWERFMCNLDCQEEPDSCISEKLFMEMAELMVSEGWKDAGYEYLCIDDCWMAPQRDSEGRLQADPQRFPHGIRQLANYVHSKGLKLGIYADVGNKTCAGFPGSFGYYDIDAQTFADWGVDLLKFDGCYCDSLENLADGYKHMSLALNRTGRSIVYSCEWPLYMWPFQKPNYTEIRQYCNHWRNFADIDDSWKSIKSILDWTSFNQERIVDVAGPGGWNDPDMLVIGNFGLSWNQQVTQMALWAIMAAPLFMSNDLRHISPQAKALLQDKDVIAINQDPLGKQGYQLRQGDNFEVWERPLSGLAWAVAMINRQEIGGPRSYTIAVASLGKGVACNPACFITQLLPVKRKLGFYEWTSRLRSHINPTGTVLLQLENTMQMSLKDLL
Procedure, shortened: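 Concentration-response curves (0.7 nM to 77 uM final) were modeled with the Hill equation to give AC50. Reactions: 2 nM enzyme, 80 uM fluorogenic alpha-galactoside, pH 4.5 citric acid buffer, 20 min, room temperature.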

[8] = target: alpha-glucosidase (Oryza sativa, rice) (UniProt Q653V4); assay: Counterscreen for Glucocerebrosidase Inhibitors: qHTS Assay for Rice alpha-Glucosidase at pH 5.0 (AID 997);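 note: 0% = full activity with enzyme and -100% = basal without enzyme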
Procedure, shortened: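 Rice alpha-glucosidase (4 nM final) with 400 uM 4-methylumbelliferyl-alpha-D-glucopyranoside in citrate buffer pH 5.0, 20 min at room temperature, stopped at pH 10; fluorescence 365/440 nm, compounds 0.7 nM–77 uM, AC50 from Hill fits.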

[9] = target: Alpha-galactosidase (Coffea arabica) (UniProt Q42656); assay: Counterscreen for Glucocerebrosidase Inhibitors: qHTS Assay for Coffee Bean alpha-Galactosidase at pH 5.9 (AID 998);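 note: plate controls were uninhibited enzyme for no effect and no-enzyme basal signal for full effect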
Procedure, shortened: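 Green coffee bean enzyme (2 nM final) was incubated with compounds (0.7 nM–77 uM) and 4-methylumbelliferyl alpha-D-galactopyranoside (80 uM) in citrate buffer pH 5.9, 20 min at room temperature. High-pH stop; fluorescence 365/440 nm; AC50 from Hill fits.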

[10] = target: Cytochrome P450 2C19 (Homo sapiens) (UniProt P33261); assay: qHTS Assay for Inhibitors and Substrates of Cytochrome P450 2C19 (AID 899); note: nearly all actives have a fitted effect of over 60% in size; note: potency is the fitted concentration of half-maximal effect
Cytochrome P450 2C19 (Homo sapiens), sequence (P33261 whole entry, looked up): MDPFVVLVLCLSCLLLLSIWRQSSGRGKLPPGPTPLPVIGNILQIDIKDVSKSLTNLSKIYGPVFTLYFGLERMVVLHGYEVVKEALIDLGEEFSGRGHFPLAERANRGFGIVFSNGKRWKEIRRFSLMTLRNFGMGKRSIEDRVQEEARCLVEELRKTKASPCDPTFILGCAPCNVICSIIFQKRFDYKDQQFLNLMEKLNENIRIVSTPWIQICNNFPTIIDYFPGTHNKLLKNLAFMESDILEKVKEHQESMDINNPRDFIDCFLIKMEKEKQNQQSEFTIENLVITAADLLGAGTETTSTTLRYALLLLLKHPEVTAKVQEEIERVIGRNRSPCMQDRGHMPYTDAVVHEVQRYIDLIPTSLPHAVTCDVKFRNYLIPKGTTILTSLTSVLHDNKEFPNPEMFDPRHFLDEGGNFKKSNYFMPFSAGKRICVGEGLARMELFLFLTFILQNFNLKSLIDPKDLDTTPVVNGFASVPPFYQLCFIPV
Procedure, shortened: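 In 50mM KPO4, the reaction held 5nM enzyme and KM-level (10uM) Luciferin-H EGE; it ran 60 min at 37C after NADPH regeneration and a 10 min compound preincubation. Luminescence values were scaled to 57uM ketoconazole as complete inhibition.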

[11] = target: Cytochrome P450 2C9 (Homo sapiens) (UniProt P11712); assay: qHTS Assay for Inhibitors and Substrates of Cytochrome P450 2C9 (AID 883); note: nearly all actives have a fitted effect of over 60% in size; note: potency is the fitted concentration of half-maximal effect
Cytochrome P450 2C9 (Homo sapiens), sequence (P11712 whole entry, looked up): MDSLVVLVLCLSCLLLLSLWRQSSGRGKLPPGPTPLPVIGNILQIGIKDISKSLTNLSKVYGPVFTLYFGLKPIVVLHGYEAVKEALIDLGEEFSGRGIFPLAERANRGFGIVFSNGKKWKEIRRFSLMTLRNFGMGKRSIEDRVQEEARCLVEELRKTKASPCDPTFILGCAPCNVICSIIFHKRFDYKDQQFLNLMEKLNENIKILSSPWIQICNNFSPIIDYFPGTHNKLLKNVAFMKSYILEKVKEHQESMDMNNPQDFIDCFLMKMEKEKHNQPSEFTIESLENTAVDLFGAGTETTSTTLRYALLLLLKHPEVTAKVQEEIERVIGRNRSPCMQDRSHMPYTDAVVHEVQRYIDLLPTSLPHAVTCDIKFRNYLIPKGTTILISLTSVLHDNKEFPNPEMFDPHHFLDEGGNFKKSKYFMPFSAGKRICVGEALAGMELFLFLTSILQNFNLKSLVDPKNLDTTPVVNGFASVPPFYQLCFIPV
Procedure, shortened: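 CYP2C9 deoxyluciferin hydroxylation, 37C, 60 min with NADPH regeneration; 10nM enzyme, 100uM Luciferin-H (KM). Glo detection reagent stopped reaction; luminescence normalized to sulphaphenazole (57uM) full inhibition.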

[12] = qHTS Assay for Identification of Small Molecule Agonists for Thrombopoietin (TPO) Signaling Pathway (AID 917); note: % is set by controls: 0 for no effect and ±100 for the full control effect
Procedure, shortened: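 We measured Glycoprotein IIb promoter–luciferase output in IL-3-starved Ba/F3 murine cells expressing the human TPO receptor after 24 hrs at 37 C with compounds and 26 pM TPO.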

[13] = target: Muscarinic acetylcholine receptor M1 (Rattus norvegicus) (UniProt P08482); assay: qHTS Assay for Antagonists of Acetylcholine Muscarinic M1 Receptor: Kinetic Measurement of Intracellular Calcium Response (AID 943); note: nearly all actives have a fitted effect of over 75% in size
Procedure, shortened: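 CHO cells expressing rat M1 receptor, Fluo-4 loaded, preincubated 10 min with compound, then stimulated with EC80 carbachol (100 nM final). Kinetic calcium fluorescence over 4 min; response taken as peak over basal signal.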

[14] = Confirmation and Secondary Assay for Modulators of Hemoglobin Beta Chain Splicing at IVS2 654 locus (AID 910);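 note: per-well total GFP intensity by laser scanning cytometry after 2-day treatment; % of control where 0% means no effect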
Procedure, shortened: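 HeLa cells stably carrying EGFP interrupted by mutant beta-globin IVS2-654 intron (CMV-driven) were treated with compound for 2 days at 37C; corrected splicing was scored as total peak GFP intensity per well (488 nm excitation, 500-520 nm emission).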

[15] = Confirmation and Secondary Assay for Modulators of Hemoglobin Beta Chain Splicing at IVS2 705 locus (AID 930);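 note: HeLa cells stably expressing the EGFP-705 splicing reporter; GFP fluorescence per well restored by corrected splicing of the IVS2-705 intron in EGFP; % of control where 0% means no effect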
Procedure, shortened: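 Secondary splice-site specificity test uses HeLa expressing CMV-driven EGFP interrupted by IVS2-705; cells were treated 2 days at 37C with 500 nM antisense PNA as positive control.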

[16] = qHTS assay for cell viability of HEK293 cells (AID 743288); conditions: ATP luminescence (CellTiter-Glo), 18 h; max response: stronger effect = lower value; note: nearly all actives have a fitted effect of over 50% in size; note: potency is the fitted concentration of half-maximal effect; for max response: % is set by controls: 0 for no effect and ±100 for the full control effect
Procedure, shortened: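 The Tox21 protocol used parental HEK293 cells treated for 18 h at 37 C with compounds delivered by pintool; ATP-coupled luminescence after 30 min at room temperature gave viability.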

AS120 = assay: qHTS profiling for inhibitors of Plasmodium falciparum proliferation (AID 504749); note: nearly all actives have a fitted effect of over 60% in size; note: potency is the fitted concentration of half-maximal effect; conditions: P. falciparum in erythrocytes, SYBR Green DNA, 72 h; series mostly up to 28.7 µM
Procedure, shortened: (§1)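 Parasite proliferation within erythrocytes, 72 h exposure. Endpoint: SYBR Green I fluorescence after overnight lysis at room temperature. Controls: 0.29 uM artemisinin, DMSO.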

CP203 = assay: as above; conditions: P. falciparum in erythrocytes, SYBR Green DNA, 72 h; series mostly up to 28.7 µM
Procedure, shortened: as §1

CP291 = assay: as above; conditions: P. falciparum in erythrocytes, SYBR Green DNA, 72 h; series mostly up to 28.7 µM
Procedure, shortened: as §1

DFO2036 = assay: as above; conditions: P. falciparum in erythrocytes, SYBR Green DNA, 72 h; series mostly up to 28.7 µM
Procedure, shortened: as §1

C=CCN1CC[C@@]23c4c5ccc(O)c4O[C@H]2/C(=N\N=C2/CC[C@@]4(O)[C@H]6Cc7ccc(O)c8c7[C@@]4(CCN6CC=C)[C@@H]2O8)CC[C@]3(O)[C@@H]1C5
inactive: Potency [1] | activation [2] 0.657% | Potency [3] | outcome [4] | outcome [5] | outcome [6] | outcome [7] | outcome [8] | outcome [9]

CC1=C(O)C(=O)[C@H]2O[C@@H]2C1=O
active: Potency [10] 0.158 µM

C/C(O)=C(/C#N)C(=O)Nc1cc(Br)ccc1Br
inactive: Potency [1] | Potency [10] | outcome [12] | Potency [13] | outcome [4] | outcome [5] | outcome [6] | outcome [7] | outcome [8] | outcome [9]
active: Potency [11] 7.94 µM

N[C@@]1(C(=O)O)CC[C@H](C(=O)O)C1
inactive: Potency [10] | outcome [12] | Potency [13] | Potency [3] | outcome [4] | outcome [5] | outcome [6] | outcome [7] | outcome [8] | outcome [9]

CN1CCN(C(=O)O[C@@H]2c3nccnc3C(=O)N2c2ccc(Cl)cn2)CC1
inactive: Potency [11] | Potency [10] | Potency [14] | outcome [15]

O=C1NCN(c2ccccc2)C12CCN(C[C@H]1COc3ccccc3O1)CC2
inactive and 7.94 µM (active): Potency [10]
inactive: outcome [12] | Potency [13] | Potency [3] | outcome [4] | outcome [5] | outcome [6] | outcome [7] | outcome [8]

CN1C(=O)CCS(=O)(=O)[C@H]1c1ccc(Cl)cc1
inactive: Potency [11] | Potency [10] | Potency [14] | outcome [12] | outcome [15] | Potency [13] | Potency [3] | outcome [4] | outcome [5] | outcome [6] | outcome [7] | outcome [8] | outcome [9]

NC[C@H](CP(=O)(O)O)c1ccc(Cl)cc1
inactive: Potency [1] | activation [2] -2.39% | outcome [12] | Potency [13] | Potency [3] | outcome [4] | outcome [5] | outcome [7] | outcome [8] | outcome [9]

CCOC(=O)c1ncn2c1[C@H]1CCCN1C(=O)c1cc(OC)ccc1-2
inactive: Potency [11] | Potency [10] | outcome [12] | Potency [13] | Potency [3] | outcome [4] | outcome [5] | outcome [6] | outcome [7] | outcome [8] | outcome [9]

N[C@H](C(=O)O)c1cc(=O)[nH]o1
inactive: Potency [11] | Potency [10] | outcome [12] | Potency [13] | Potency [3] | outcome [4] | outcome [5] | outcome [6] | outcome [7] | outcome [8] | outcome [9]

CC1OC(=O)C(C(C)C)NC(=O)C(C(C)C)OC(=O)C(C(C)C)NC(=O)C(C)OC(=O)C(C(C)C)NC(=O)C(C(C)C)OC(=O)C(C(C)C)NC(=O)C(C)OC(=O)C(C(C)C)NC(=O)C(C(C)C)OC(=O)C(C(C)C)NC1=O (configuration not stated)
inactive: Potency [14] | outcome [15]

CC(C)n1cnc2c(C(=O)N[C@H]3CN4CCC3CC4)cc(Cl)cc21
active: Potency [11] 0.398 µM

N[C@H](Cc1o[nH]c(=O)c1Cl)C(=O)O
active: Potency [10] 1.26 µM

Cc1ccc2cc3c(ccc4ccccc43)c3c2c1CC3
inactive: max response [16] -7.81%

CC(C)(c1ccc(OCC2CO2)cc1)c1ccc(OCC2CO2)cc1 (configuration not stated)
active: Potency [16] 70.8 µM
inactive: max response [16] -24%

C(=C/c1ccccc1)/CN1CCN(CCOC(c2ccccc2)c2ccccc2)CC1
active: Potency [11] 5.01 µM

CC(C)(C)c1o[nH]c(=O)c1C[C@H](N)C(=O)O
inactive: outcome [12] | Potency [13] | Potency [3] | outcome [4] | outcome [5] | outcome [6] | outcome [7] | outcome [8] | outcome [9]

CCN1C[C@]2(COC)[C@H](O)C[C@H](OC)[C@]34C1C([C@H](OC)[C@H]23)[C@]1(OC(C)=O)C2[C@@H](OC(=O)c3ccccc3)C(O)(C[C@H]24)[C@@H](OC)[C@@H]1O
inactive: Potency (AS120) | Potency (CP203) | Potency (CP291) | Potency (DFO2036)

NC[C@@H](CC(=O)O)c1ccc(Cl)cc1
inactive: Potency [10]

NC[C@H](CC(=O)O)c1ccc(Cl)cc1
active: Potency [10] 2.51 µM

CCN1C[C@]2(COC(=O)c3ccccc3N3C(=O)C[C@H](C)C3=O)CC[C@H](OC)[C@@]34[C@@H]5C[C@H]6[C@H](OC)[C@H]5[C@](O)(C[C@@H]6OC)[C@@](O)([C@@H](OC)[C@@H]23)[C@@H]14
inactive: Potency [11]

Oc1ccc2c3c1O[C@H]1c4oc5ccccc5c4C[C@]4(O)[C@H](C2)N(CC2CC2)CC[C@@]314
inactive: outcome [12] | outcome [4] | outcome [5] | outcome [6] | outcome [7] | outcome [8] | outcome [9]

O=C(Cc1ccc(Cl)c(Cl)c1)N1CCCC[C@H]1CN1CCCC1
active: Potency [10] 6.31 µM
inactive: outcome [12] | outcome [4] | outcome [5] | outcome [6] | outcome [7] | outcome [8]

N#CC(C#N)=Cc1ccc([N+](=O)[O-])c(O)c1
inactive: Potency [1] | outcome [12] | Potency [13] | Potency [3] | outcome [4] | outcome [5] | outcome [6] | outcome [7] | outcome [8] | outcome [9]

C[C@@H](N)Cn1ccc2cc(F)c(Cl)cc21
active: Potency [11] 3.98 µM

Cc1c(C(=O)c2ccc3ccccc3c2)c2cccc3c2n1[C@H](CN1CCOCC1)CO3
inactive: Potency [11]

CNCCc1c[nH]c2ccccc12
inactive: activation [2] -14%

O=C(O)c1ccccc1-c1c2cc(Br)c(=O)cc-2oc2[c]([Hg])c(O)c(Br)cc12
active: Potency [11] 0.631 µM | Potency [10] 3.16 µM
inactive: Potency [14] | outcome [15] | Potency (AS120) | Potency (CP203) | Potency (CP291) | Potency (DFO2036)

CC(C)[C@@]1(NC(=O)[C@H]2CC3c4cccc5[nH]cc(c45)C[C@H]3N(C)C2)O[C@@]2(O)C3CCCN3C(=O)[C@@H](Cc3ccccc3)N2C1=O (some centres not stated)
active: Potency (AS120) 0.891 µM | Potency (CP203) 6.75 µM | Potency (CP291) 10.7 µM | Potency (DFO2036) 7.08 µM
